Assay results published in publication PMC7862700, “An all-to-all approach to the identification of sequence-specific readers for epigenetic DNA modifications on cytosine”.

Assays:
Test in all cases: DAPPL (digital affinity profiling via proximity ligation, sequencing); 10 mM Tris-HCl pH 7.5, 50 mM NaCl, 1 mM DTT, 4% glycerol, room temperature, 30 min; GST-TFs on glutathione beads, 16-mer random dsDNA library, 0.1% formaldehyde crosslink after washing; high values mean tight binding
FEV = target: T1, FEV (Homo sapiens, UniProt Q99581 1-238); settings: protein: recombinant; tags: N-terminal GST; dsDNA, one strand shown
T1 sequence: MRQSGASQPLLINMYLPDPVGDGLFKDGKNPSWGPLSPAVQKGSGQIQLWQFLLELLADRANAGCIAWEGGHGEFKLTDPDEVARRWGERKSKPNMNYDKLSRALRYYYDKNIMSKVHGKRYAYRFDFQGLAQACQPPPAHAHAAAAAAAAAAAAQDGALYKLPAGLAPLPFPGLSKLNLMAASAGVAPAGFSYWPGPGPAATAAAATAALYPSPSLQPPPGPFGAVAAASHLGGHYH
In short: (§1)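 Binding signal is defined as a hexamer's read frequency for one factor over its frequency for the tag-only sample. To obtain reads, GST-fused human transcription factors were expressed in yeast, captured on glutathione beads, barcoded with DNA and pooled with that sample. Pools met 200 nmole of a 16-mer random double-stranded DNA library in Tris/NaCl/DTT/glycerol buffer for 30 min at room temperature before washing, 0.1% formaldehyde crosslinking, proximity ligation (BsaI/T4 ligase, 1 h, 37 °C), PCR and Illumina NextSeq500 sequencing.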

ETV5 = ETV5 (Homo sapiens, UniProt P41161 1-510); settings: protein: recombinant; tags: N-terminal GST; dsDNA, one strand shown
In short: as §1

HSF1 = HSF1 (Homo sapiens, UniProt Q00613 1-529); settings: protein: recombinant; tags: N-terminal GST; chain copies: 3; dsDNA, one strand shown
In short: as §1

SPIC = target: T2, SPIC (Homo sapiens, UniProt Q8N5J4 1-248); settings: protein: recombinant; tags: N-terminal GST; dsDNA, one strand shown
T2 sequence: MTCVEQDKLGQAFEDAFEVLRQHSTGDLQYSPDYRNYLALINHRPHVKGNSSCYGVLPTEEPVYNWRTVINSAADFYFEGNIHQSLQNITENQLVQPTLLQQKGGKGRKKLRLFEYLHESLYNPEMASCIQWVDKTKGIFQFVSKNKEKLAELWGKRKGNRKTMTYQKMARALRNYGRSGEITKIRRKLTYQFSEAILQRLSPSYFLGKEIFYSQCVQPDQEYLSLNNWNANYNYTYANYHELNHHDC
In short: as §1

ELF4 = ELF4 (Homo sapiens, UniProt Q99607 1-663); settings: protein: recombinant; tags: N-terminal GST; dsDNA, one strand shown
In short: as §1

ELK4 = target: T3, ELK4 (Homo sapiens, UniProt P28324-2 1-405); settings: protein: recombinant; tags: N-terminal GST; dsDNA, one strand shown
T3 sequence: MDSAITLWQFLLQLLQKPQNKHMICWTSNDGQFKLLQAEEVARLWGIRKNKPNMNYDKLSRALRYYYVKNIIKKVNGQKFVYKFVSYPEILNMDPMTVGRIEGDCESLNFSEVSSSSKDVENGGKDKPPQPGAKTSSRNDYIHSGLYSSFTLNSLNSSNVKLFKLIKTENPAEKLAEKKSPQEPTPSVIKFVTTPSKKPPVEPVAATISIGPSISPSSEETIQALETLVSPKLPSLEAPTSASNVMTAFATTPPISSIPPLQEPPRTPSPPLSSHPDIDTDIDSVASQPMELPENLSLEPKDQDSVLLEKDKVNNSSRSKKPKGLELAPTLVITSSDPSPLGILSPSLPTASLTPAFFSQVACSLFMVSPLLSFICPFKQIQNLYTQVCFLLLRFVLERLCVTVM
In short: as §1

ETV2 = target: T4, ETV2 (Homo sapiens, UniProt O00321 1-342); settings: protein: recombinant; tags: N-terminal GST; dsDNA, one strand shown
T4 sequence: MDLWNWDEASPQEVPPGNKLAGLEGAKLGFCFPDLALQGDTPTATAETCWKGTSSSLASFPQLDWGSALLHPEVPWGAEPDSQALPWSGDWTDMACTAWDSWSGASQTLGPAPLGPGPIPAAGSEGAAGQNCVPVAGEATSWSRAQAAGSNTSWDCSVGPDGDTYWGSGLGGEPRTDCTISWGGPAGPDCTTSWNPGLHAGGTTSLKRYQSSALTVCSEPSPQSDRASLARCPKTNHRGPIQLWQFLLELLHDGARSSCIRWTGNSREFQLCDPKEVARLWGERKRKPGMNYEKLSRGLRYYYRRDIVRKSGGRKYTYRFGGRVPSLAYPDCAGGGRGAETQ
In short: as §1

ELF3 = target: T5, ELF3 (Homo sapiens, UniProt P78545 1-371); settings: protein: recombinant; tags: N-terminal GST; dsDNA, one strand shown
T5 sequence: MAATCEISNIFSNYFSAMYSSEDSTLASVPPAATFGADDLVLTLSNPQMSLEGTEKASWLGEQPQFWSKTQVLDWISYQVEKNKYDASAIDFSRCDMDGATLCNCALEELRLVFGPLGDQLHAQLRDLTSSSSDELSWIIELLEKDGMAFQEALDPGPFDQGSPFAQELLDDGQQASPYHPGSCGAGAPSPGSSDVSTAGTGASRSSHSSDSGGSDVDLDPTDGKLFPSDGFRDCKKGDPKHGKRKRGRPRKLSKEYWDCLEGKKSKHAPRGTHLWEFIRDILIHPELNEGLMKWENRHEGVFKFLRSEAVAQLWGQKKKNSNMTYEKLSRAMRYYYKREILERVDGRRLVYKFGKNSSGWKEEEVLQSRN
In short: as §1

CRX = CRX (Homo sapiens, UniProt O43186 1-299); settings: protein: recombinant; tags: N-terminal GST; dsDNA, one strand shown
In short: as §1

ETV1 = ETV1 (Homo sapiens, UniProt P50549 1-477); settings: protein: recombinant; tags: N-terminal GST; dsDNA, one strand shown
In short: as §1

ERF = target: T6, ERF (Homo sapiens, UniProt P50548 1-548); settings: protein: recombinant; tags: N-terminal GST; dsDNA, one strand shown
T6 sequence: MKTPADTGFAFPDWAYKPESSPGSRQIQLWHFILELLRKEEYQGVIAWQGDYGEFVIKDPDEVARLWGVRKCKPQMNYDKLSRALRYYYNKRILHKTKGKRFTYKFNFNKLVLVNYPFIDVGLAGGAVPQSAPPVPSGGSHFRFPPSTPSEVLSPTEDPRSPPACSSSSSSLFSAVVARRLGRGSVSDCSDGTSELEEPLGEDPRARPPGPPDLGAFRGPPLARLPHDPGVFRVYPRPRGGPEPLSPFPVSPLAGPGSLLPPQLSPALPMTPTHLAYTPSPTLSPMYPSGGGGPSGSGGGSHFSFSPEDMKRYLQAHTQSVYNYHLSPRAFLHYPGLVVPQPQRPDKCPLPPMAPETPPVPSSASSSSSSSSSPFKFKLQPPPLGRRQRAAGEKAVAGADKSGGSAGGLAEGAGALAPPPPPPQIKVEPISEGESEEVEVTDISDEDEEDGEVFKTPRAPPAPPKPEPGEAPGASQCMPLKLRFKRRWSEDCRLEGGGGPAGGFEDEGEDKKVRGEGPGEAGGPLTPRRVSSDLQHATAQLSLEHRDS
In short: as §1

ETV3L = target: T7, ETV3L (Homo sapiens, UniProt Q6ZN32 1-361); settings: protein: recombinant; tags: N-terminal GST; dsDNA, one strand shown
T7 sequence: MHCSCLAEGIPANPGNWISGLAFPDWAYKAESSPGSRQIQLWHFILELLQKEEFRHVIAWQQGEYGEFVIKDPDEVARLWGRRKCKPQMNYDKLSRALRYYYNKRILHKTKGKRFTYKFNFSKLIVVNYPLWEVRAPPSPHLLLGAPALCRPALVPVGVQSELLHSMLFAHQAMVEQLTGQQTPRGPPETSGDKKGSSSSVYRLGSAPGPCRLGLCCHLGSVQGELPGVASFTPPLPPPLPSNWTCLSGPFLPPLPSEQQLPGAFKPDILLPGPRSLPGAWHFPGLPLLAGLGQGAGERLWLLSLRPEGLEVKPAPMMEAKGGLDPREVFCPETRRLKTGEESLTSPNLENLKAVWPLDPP
In short: as §1

ETS2 = target: T8, ETS2 (Homo sapiens, UniProt P15036 1-469); settings: protein: recombinant; tags: N-terminal GST; dsDNA, one strand shown
T8 sequence: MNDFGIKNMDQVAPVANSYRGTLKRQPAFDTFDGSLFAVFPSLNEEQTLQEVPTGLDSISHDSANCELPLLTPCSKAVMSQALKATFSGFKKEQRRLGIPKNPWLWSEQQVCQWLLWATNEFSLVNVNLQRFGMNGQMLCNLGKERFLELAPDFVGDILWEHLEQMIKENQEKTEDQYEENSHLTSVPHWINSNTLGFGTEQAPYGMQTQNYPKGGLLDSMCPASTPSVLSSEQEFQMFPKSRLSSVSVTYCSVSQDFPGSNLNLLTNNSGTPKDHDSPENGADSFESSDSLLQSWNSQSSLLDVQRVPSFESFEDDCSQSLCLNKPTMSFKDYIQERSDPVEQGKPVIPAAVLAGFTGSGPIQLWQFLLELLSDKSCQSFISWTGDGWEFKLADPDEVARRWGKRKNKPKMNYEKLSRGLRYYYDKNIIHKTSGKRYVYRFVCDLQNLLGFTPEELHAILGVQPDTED
In short: as §1

SPDEF = target: T9, SPDEF (Homo sapiens, UniProt O95238 1-335); settings: protein: recombinant; tags: N-terminal GST; dsDNA, one strand shown
T9 sequence: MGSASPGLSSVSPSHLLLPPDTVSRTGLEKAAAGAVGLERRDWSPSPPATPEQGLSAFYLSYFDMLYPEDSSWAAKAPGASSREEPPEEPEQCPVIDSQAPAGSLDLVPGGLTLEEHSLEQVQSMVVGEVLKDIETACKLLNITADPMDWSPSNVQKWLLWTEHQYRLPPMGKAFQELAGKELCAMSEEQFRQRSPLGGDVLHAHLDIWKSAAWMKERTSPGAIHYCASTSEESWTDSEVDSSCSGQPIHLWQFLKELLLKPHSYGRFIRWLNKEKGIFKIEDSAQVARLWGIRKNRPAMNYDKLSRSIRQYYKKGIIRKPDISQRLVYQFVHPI
In short: as §1

ETV7 = target: T10, ETV7 (Homo sapiens, UniProt Q9Y603 1-341); settings: protein: recombinant; tags: N-terminal GST; dsDNA, one strand shown
T10 sequence: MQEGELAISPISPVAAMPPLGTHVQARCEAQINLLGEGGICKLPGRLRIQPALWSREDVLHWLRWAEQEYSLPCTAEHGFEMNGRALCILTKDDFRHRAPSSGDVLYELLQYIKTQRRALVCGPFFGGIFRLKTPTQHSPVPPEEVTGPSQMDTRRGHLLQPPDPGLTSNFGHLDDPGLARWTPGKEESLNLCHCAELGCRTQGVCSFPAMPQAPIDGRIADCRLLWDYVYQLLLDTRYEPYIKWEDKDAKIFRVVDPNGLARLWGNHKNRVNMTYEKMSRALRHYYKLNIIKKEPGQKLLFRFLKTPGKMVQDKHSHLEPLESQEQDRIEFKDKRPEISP
In short: as §1

ELF5 = target: T11, ELF5 (Homo sapiens, UniProt Q9UKW6-2 1-255); settings: protein: recombinant; tags: N-terminal GST; dsDNA, one strand shown
T11 sequence: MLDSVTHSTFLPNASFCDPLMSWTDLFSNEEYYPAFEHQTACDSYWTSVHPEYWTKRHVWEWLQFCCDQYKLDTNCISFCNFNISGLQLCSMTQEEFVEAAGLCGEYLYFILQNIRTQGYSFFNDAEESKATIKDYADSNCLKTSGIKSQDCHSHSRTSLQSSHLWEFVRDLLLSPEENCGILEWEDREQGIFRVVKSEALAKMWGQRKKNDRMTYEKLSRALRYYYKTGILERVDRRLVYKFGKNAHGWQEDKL
In short: as §1

ETV3 = target: T12, ETV3 (Homo sapiens, UniProt P41162-2 1-143); settings: protein: recombinant; tags: N-terminal GST; dsDNA, one strand shown
T12 sequence: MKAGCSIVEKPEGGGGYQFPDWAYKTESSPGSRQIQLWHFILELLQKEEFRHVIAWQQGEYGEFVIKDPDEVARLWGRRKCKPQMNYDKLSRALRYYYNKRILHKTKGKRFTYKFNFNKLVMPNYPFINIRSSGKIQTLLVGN
In short: as §1

ETV6 = ETV6 (Homo sapiens, UniProt P41212 1-452); settings: protein: recombinant; tags: N-terminal GST; dsDNA, one strand shown
In short: as §1

Sequence of CRX (O43186 whole entry): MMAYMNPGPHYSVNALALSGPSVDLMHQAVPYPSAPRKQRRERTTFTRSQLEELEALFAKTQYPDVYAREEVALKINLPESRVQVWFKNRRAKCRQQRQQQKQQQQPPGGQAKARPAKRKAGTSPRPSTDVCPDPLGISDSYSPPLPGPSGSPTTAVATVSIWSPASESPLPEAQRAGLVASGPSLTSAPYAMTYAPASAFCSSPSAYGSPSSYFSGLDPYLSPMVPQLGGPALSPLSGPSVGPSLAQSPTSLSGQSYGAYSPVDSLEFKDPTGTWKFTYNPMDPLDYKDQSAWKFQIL
Sequence of ETV5 (P41161 whole entry): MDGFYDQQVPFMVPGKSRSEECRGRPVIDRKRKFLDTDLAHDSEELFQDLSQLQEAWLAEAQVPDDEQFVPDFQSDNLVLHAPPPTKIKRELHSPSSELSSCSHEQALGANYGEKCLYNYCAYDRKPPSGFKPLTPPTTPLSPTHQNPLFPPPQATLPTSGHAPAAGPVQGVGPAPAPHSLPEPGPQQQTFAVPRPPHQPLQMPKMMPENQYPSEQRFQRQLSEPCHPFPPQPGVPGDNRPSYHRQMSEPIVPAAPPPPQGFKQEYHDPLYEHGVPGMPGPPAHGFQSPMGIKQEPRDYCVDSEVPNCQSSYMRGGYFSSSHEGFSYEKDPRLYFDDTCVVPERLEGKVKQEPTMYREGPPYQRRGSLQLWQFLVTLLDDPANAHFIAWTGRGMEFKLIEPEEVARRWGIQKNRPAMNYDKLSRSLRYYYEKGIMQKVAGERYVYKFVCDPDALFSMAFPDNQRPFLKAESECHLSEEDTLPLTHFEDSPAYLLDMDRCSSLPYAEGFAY
Sequence of ELF4 (Q99607 whole entry): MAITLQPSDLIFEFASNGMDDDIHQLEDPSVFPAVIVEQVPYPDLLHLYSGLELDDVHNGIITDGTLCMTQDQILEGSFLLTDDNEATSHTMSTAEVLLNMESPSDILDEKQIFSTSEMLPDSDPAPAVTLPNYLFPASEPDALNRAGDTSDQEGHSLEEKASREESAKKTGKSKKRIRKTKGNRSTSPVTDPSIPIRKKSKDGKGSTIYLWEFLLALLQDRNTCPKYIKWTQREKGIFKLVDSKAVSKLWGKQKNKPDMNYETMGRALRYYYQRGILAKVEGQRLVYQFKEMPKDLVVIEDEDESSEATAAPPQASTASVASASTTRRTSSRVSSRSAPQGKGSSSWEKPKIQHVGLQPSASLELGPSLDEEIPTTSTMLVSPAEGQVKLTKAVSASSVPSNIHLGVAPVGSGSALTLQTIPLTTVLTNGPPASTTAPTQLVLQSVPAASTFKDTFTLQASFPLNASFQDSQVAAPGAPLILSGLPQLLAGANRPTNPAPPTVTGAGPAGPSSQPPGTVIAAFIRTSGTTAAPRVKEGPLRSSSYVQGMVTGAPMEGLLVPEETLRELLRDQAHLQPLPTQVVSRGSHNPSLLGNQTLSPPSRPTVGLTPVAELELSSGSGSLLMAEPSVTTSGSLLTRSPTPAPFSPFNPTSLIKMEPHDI
Sequence of ETV6 (P41212 whole entry): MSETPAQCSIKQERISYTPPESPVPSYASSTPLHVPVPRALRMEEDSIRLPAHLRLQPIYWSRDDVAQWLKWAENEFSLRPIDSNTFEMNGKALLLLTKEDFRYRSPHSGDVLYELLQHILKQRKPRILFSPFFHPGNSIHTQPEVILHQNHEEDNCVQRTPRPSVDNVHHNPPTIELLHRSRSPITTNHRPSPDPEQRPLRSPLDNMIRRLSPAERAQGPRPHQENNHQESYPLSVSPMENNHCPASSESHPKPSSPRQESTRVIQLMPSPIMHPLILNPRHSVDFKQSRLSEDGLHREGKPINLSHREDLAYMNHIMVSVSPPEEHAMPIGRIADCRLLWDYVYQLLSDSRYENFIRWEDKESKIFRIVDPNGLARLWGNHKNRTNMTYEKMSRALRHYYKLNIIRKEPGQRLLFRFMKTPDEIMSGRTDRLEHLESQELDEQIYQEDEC
Sequence of HSF1 (Q00613 whole entry): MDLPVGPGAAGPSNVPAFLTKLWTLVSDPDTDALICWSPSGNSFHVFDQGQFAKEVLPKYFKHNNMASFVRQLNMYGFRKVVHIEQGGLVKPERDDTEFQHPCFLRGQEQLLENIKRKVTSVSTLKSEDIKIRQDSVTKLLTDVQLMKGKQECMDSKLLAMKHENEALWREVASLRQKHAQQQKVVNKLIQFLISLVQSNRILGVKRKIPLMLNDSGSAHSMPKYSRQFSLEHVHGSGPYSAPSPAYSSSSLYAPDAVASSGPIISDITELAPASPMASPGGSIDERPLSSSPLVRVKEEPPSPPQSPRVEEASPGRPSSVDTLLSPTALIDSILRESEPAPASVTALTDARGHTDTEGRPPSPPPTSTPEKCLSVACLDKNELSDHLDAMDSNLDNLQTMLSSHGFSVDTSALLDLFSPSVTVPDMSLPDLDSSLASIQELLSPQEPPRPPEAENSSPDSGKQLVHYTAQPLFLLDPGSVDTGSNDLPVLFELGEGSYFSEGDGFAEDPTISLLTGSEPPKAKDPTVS
Sequence of ETV1 (P50549 whole entry): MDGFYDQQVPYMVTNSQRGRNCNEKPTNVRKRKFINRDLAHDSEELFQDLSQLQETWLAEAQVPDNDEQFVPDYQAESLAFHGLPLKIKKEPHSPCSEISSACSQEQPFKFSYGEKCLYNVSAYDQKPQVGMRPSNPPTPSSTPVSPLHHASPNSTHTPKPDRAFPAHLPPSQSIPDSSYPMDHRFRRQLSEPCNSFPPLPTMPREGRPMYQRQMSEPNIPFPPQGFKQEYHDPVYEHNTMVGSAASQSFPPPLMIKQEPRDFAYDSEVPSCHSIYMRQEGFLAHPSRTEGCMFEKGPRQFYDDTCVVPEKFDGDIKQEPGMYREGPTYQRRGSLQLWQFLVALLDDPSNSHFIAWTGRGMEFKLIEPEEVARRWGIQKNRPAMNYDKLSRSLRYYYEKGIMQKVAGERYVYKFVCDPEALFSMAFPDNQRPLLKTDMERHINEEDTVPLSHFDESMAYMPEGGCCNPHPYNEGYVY

ATATTA
binding signal (FEV): 1.07 fold enrichment (6-mer frequency, TF over GST control)
binding signal (ETV5): 1.14 fold enrichment (6-mer frequency, TF over GST control)
binding signal (HSF1): 1.35 fold enrichment (6-mer frequency, TF over GST control)
binding signal (SPIC): 1.23 fold enrichment (6-mer frequency, TF over GST control)
binding signal (ELF4): 1.13 fold enrichment (6-mer frequency, TF over GST control)
binding signal (ELK4): 1.16 fold enrichment (6-mer frequency, TF over GST control)
binding signal (ETV2): 1.13 fold enrichment (6-mer frequency, TF over GST control)
binding signal (ELF3): 1.21 fold enrichment (6-mer frequency, TF over GST control)
binding signal (CRX): 1.8 fold enrichment (6-mer frequency, TF over GST control)
binding signal (ETV1): 1.17 fold enrichment (6-mer frequency, TF over GST control)
binding signal (ERF): 1.16 fold enrichment (6-mer frequency, TF over GST control)
binding signal (ETV3L): 1.17 fold enrichment (6-mer frequency, TF over GST control)
binding signal (ETS2): 1.06 fold enrichment (6-mer frequency, TF over GST control)
binding signal (SPDEF): 1.11 fold enrichment (6-mer frequency, TF over GST control)
binding signal (ETV7): 1.1 fold enrichment (6-mer frequency, TF over GST control)
binding signal (ELF5): 1.09 fold enrichment (6-mer frequency, TF over GST control)
binding signal (ETV3): 1.18 fold enrichment (6-mer frequency, TF over GST control)
binding signal (ETV6): 1.13 fold enrichment (6-mer frequency, TF over GST control)
